Test [1] concerns the target Glucocorticoid receptor (Homo sapiens) (UniProt P04150). The test can be described thus: ATG_GR_TRANS: Attagene TRANS-FACTORIAL HepG2 Assay for human Glucocorticoid Receptor (GR) (AID 2282978).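 Further: activators score as hits since higher reporter transcript over DMSO is fitted.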 The following applies: HepG2 Attagene TRANS GR reporter, mRNA transcription. The gist of the method: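 HepG2 cells transiently transfected with multiplexed reporter units in which chimeric NR-GAL4 proteins drive GAL4-UAS reporters; 24 h compound exposure. Reporter mRNA measured by RT-PCR, 6-FAM labelling, HpaI digestion and capillary electrophoresis; gain-of-signal fitted versus DMSO.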

Test [2] concerns the target Oxysterols receptor LXR-beta (Homo sapiens) (UniProt P55055). As to the kind of experiment: ATG_LXRb_TRANS: Attagene TRANS-FACTORIAL HepG2 Assay for human Liver X Receptor beta (LXRb) (AID 2282981). Particulars: HepG2 Attagene TRANS GAL4-LXRb reporter, mRNA. The gist of the method: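 Cells: HepG2, transiently transfected with GAL4-UAS reporter units plus LXRb-Gal4 fusion. Treatment: 24 h. Detection: reporter mRNA by RT-PCR, 6-FAM labelling, HpaI digestion, capillary electrophoresis.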

Test [3] deals with Hepatocyte nuclear factor 4-alpha (Homo sapiens) (UniProt P41235). As to the kind of experiment: ATG_HNF4a_TRANS: Attagene TRANS-FACTORIAL HepG2 Assay for human Hepatocyte Nuclear Factor 4 alpha (HNF4a) (AID 2282982). Particulars: HepG2 HNF4a transactivation reporter, mRNA readout. Put shortly: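 Transfected HepG2 reporter cells are dosed for 24 h; reporter RNA is reverse-transcribed, amplified, fluorescently labelled and HpaI-digested before CE sizing. Positive-direction fit against DMSO.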
Chain of Hepatocyte nuclear factor 4-alpha (Homo sapiens) (P41235 whole entry, looked up): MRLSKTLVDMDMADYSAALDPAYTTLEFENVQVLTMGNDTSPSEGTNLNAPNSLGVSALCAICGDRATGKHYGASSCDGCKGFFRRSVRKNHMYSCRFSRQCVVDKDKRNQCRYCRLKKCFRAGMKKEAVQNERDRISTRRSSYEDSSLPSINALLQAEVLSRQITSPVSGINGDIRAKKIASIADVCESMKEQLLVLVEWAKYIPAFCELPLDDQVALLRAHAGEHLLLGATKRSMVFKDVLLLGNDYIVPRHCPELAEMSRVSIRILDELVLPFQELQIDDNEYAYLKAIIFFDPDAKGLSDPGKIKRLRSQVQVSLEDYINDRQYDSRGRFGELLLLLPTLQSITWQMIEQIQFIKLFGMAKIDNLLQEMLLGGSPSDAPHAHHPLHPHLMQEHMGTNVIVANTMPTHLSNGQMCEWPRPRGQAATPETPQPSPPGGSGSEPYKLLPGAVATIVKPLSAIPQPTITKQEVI

The target of test [4] is Nuclear respiratory factor 1 (Homo sapiens) (UniProt Q16656). The test can be described thus: ATG_NRF1_CIS: Attagene CIS-FACTORIAL HepG2 Assay for human Nuclear Respiratory Factor 1 (NRF1) Orphan Gene (AID 2282987; active means hit-call score of the fitted dose curve at least 0.9, where 1 is the maximum; inactive means score below 0.9). Particulars: HepG2 NRF1 cis-element reporter, Attagene multiplex; actives raise or lower the signal. Put shortly:
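HepG2 cells transiently transfected with multiple reporter transcription units under cis-regulatory promoter control, so endogenous transcription-factor activity is read. After 24 h compound exposure, reporter mRNA quantified by RT-PCR, fluorescent labelling, HpaI digestion and capillary electrophoresis; bidirectional fitting versus DMSO.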

Test [5] concerns the target Oxysterols receptor LXR-alpha (Homo sapiens) (UniProt Q13133). As to the kind of experiment: ATG_LXRa_TRANS: Attagene TRANS-FACTORIAL HepG2 Assay for human Liver X Receptor alpha (LXRa) (AID 2282980). Particulars: HepG2 Attagene TRANS reporter, LXRa transactivation. Put shortly: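 Transfect HepG2 with GAL4-UAS multiplex reporter constructs (TRANS format, chimeric receptor-GAL4); treat 24 h; extract RNA, reverse-transcribe, PCR-amplify, FAM-label, HpaI-digest; resolve fragments by capillary electrophoresis. Upward response vs DMSO.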

The nature of test [6]: ATG_M_06_TRANS: Attagene TRANS-FACTORIAL HepG2 Assay for M06 Transcription Factor (Internal Marker) (AID 2282983).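 Further: reporter transcript level by RT-PCR then capillary electrophoresis fluorescence.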 The following applies: HepG2 Attagene TRANS M06 internal marker reporter. The gist of the method: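 Transfect HepG2 with MRTUs → dose compounds 24 h → isolate RNA, oligo(dT) RT → PCR with reporter primers → 6-FAM primer extension → HpaI digest → CE fragment analysis. Positive direction vs DMSO.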

Test [7] in a line: ATG_M_32_TRANS: Attagene TRANS-FACTORIAL HepG2 Assay for M32 Transcription Factor (Internal Marker) (AID 2282984).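 Further: transcript level of a background control reporter unit measured by RT-PCR and capillary electrophoresis.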 Particulars: HepG2 Attagene TRANS M32 internal marker reporter. Put shortly: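 Using transiently transfected HepG2 cells exposed to test chemicals for 24 h, reporter transcripts are converted to labelled cDNA fragments and quantified by capillary electrophoresis. DMSO defines the activity baseline.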

The target of test [8] is Transcriptional activator Myb (Homo sapiens) (UniProt P10242). As to the kind of experiment: ATG_Myb_CIS: Attagene CIS-FACTORIAL HepG2 Assay for human Myeloblastosis (Myb) Proto-Oncogene Transcription Factor (AID 2282986; active means hit-call score of the fitted dose curve at least 0.9, where 1 is the maximum; inactive means score below 0.9). The following applies: HepG2 Attagene CIS-FACTORIAL Myb reporter transcription; actives raise or lower the signal. Put shortly:
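HepG2 cells were transiently transfected with cis-regulated multiple reporter transcription units reflecting endogenous Myb activity, then exposed to compound for 24 hours. Reporter mRNA was measured by RT-PCR with capillary electrophoresis; bidirectional fitting versus DMSO baseline.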

Test [9] concerns the target Nuclear receptor subfamily 4 group A member 2 (Homo sapiens) (UniProt P43354). As to the kind of experiment: ATG_NURR1_TRANS: Attagene TRANS-FACTORIAL HepG2 Assay for human Nuclear Receptor Related Protein 1 (NURR1) (AID 2282985). The following applies: HepG2 Attagene TRANS reporter, mRNA readout. The gist of the method: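 Cells: HepG2, transiently transfected. Exposure: 24 h. Detection: fluorescence of labelled RT-PCR products separated by capillary electrophoresis; upward fit versus DMSO.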

Records with an inconclusive call do not appear. Calls of active or inactive are those of the source. How the source made its calls, unless noted: active means hit-call score of the fitted dose curve at least 0.9, where 1 is the maximum; inconclusive means response in the unintended direction; inactive means score below 0.9.

Chain of Oxysterols receptor LXR-alpha (Homo sapiens) (Q13133 whole entry, looked up, the tested form may be a part): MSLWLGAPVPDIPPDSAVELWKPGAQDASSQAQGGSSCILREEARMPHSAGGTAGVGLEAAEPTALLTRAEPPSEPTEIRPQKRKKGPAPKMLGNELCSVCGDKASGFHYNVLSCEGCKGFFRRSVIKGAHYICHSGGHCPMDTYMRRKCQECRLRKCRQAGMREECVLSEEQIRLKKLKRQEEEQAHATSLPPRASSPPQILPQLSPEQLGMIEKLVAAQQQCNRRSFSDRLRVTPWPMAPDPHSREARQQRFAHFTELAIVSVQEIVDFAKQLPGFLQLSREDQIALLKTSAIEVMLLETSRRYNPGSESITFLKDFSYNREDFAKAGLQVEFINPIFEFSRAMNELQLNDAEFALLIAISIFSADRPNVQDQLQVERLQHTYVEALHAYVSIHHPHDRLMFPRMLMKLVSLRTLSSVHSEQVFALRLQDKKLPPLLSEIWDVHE
Chain of Transcriptional activator Myb (Homo sapiens) (P10242 whole entry, looked up): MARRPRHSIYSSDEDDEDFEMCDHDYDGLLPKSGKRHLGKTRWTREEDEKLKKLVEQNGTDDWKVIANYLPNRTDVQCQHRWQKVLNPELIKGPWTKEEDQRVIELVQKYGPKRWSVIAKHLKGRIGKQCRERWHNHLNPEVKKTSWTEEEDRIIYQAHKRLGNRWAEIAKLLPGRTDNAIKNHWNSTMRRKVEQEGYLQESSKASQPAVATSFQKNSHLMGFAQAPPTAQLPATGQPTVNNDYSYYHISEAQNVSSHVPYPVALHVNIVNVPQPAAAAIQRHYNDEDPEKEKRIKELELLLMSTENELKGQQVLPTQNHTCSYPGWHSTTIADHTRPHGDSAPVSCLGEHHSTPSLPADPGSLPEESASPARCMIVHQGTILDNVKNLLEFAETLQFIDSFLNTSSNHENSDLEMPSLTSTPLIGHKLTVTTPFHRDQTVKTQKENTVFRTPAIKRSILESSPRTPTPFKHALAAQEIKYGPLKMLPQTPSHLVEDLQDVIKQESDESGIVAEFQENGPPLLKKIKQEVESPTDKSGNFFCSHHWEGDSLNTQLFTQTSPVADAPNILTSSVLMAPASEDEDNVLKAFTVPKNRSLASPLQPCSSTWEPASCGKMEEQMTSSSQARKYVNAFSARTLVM
Chain of Nuclear receptor subfamily 4 group A member 2 (Homo sapiens) (P43354 whole entry, looked up): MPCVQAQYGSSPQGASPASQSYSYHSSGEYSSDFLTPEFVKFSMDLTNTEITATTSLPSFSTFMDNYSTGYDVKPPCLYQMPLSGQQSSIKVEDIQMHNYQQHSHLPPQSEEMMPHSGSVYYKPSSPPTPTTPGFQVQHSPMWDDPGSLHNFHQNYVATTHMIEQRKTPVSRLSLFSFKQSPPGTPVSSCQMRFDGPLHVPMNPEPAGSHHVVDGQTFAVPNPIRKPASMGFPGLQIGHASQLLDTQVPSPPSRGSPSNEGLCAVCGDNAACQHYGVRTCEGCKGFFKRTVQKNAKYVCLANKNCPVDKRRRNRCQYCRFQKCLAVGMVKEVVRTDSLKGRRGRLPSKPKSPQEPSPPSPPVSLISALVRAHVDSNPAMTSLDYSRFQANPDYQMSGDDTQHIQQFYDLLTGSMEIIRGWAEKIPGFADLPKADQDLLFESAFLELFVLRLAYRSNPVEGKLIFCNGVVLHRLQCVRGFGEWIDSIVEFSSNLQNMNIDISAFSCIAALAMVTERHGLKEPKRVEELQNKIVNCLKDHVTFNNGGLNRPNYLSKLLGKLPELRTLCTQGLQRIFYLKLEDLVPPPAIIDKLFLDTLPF
Chain of Glucocorticoid receptor (Homo sapiens) (P04150 whole entry, looked up, the tested form may be a part): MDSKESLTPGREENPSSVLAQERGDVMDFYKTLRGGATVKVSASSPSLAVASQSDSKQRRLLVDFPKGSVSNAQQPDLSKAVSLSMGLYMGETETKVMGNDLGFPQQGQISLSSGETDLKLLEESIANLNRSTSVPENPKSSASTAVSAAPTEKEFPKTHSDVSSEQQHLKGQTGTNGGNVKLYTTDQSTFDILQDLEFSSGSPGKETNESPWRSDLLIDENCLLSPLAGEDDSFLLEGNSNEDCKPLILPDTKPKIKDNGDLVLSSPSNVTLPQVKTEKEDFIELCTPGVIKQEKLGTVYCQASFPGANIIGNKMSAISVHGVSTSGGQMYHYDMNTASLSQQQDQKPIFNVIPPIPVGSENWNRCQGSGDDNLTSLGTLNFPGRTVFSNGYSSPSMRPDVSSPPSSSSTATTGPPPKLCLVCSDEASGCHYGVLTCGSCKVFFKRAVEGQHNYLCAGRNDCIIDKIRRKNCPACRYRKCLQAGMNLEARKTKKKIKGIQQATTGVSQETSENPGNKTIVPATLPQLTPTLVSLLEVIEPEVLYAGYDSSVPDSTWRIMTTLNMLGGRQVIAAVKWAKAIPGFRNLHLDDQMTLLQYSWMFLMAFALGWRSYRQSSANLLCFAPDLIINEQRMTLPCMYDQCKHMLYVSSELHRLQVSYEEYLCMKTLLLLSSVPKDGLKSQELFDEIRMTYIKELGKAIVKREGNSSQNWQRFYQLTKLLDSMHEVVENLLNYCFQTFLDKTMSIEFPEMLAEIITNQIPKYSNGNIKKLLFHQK
Chain of Nuclear respiratory factor 1 (Homo sapiens) (Q16656 whole entry, looked up): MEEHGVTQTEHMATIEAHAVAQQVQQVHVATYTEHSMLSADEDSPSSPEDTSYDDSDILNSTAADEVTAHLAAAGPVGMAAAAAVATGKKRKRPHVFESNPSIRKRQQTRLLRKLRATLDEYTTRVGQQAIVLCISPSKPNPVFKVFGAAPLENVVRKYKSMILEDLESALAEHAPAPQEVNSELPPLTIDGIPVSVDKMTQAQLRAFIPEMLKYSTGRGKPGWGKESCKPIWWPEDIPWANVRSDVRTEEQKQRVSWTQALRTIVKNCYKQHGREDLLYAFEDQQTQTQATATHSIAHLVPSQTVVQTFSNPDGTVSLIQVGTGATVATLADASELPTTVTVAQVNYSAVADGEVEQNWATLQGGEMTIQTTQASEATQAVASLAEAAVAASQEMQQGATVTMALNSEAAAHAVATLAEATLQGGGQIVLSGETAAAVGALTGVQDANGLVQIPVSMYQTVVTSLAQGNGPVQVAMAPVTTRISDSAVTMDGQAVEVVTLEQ
Chain of Oxysterols receptor LXR-beta (Homo sapiens) (P55055 whole entry, looked up, the tested form may be a part): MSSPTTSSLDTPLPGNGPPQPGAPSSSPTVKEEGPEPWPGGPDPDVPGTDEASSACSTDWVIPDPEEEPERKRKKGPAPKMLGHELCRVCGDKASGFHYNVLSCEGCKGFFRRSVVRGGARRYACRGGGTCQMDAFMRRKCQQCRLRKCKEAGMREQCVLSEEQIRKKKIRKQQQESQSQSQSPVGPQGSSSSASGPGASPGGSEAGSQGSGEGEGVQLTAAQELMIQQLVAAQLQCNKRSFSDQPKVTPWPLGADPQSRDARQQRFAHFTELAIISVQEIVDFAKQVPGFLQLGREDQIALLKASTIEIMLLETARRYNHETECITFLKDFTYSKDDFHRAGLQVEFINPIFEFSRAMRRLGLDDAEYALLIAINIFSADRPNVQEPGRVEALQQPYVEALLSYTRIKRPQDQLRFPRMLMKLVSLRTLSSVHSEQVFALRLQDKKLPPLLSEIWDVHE

With `CCC(=O)Oc1ccc(/C(CC)=C(\CC)c2ccc(OC(=O)CC)cc2)cc1`, the call in test [1], in [2] and in test [3] was inactive. Moreover, the AC50 in [4] was 26.9 µM (active).

Regarding `O=C(c1ccc(O)cc1)c1ccc(O)cc1O`, the result in [1], in test [5], in [6], in test [7], in test [8] and in [4] was inactive.

For `NNC(=O)c1cccc(C(=O)NN)c1`, the compound was called inactive in test [1], in test [2], in [3], in [6], in test [7] and in [8]. In test [4], the compound was called inactive.

As for `COc1ccc2nc(N)sc2c1`, the call in test [1], in [5], in [6], in test [7], in test [9] and in [8] was inactive. Also, the result in test [4] was inactive.

`CCN(CC)c1ccc(C(=O)c2ccccc2C(=O)O)c(O)c1`: the outcome in test [1], in [5], in test [3], in test [6], in test [7] and in [4] was inactive.

Regarding `CC(C)C1=CC2=CC[C@@H]3[C@](C)(CCC[C@@]3(C)C(=O)O)[C@H]2CC1`, the outcome in test [1], in [3], in test [6], in [8] and in test [4] was inactive. Moreover, the figures for the AC50 in test [5] and in [9] were 26.8 µM (active) and 111 µM (active), respectively.

Take `CCCCCCCC[N+](C)(CCCCCCCC)CCCCCCCC`: the result in test [1], in [5], in test [3], in test [7], in test [8] and in [4] was inactive.

With `CCCCC(CC)COC(=O)c1ccccc1O` (stereo not drawn), the outcome in test [1], in [5], in test [6], in [7], in test [9] and in [8] was inactive. Also, the compound was classed as inactive in test [4].

With `CC(C)c1ccc2cc(C(C)C)ccc2c1`, the call in test [1], in test [2], in [3], in test [6] and in test [4] was inactive.

As for `CC1=NC(C)OC1C` (stereo not drawn), the outcome in [1], in test [2], in [3], in [7], in [9] and in test [8] was inactive. Further, the compound was called inactive in test [4].

For `CC(C)c1ccc(C#N)cc1`, the outcome in test [1], in test [5], in test [8] and in test [4] was inactive.

For `NC(CO)(CO)CO`, the result in [1], in [2], in [3], in test [6], in [7] and in test [9] was inactive. The compound was classed as inactive in [8] and in test [4].

As to `COC(=O)/C=C\C(=O)O`, the result in test [1], in test [2], in test [3], in [8] and in test [4] was inactive.

As to `CCC(CO)CO`, the compound was classed as inactive in test [1], in [2], in test [3], in [7], in test [9] and in [8]. Besides, the compound was classed as inactive in test [4].

On to `CC(C)(Oc1ccc(C2CC2(Cl)Cl)cc1)C(=O)O` (stereo not drawn), for which the result in test [1], in [5], in test [7], in [8] and in [4] was inactive.

On to `C[Si](C)O[Si](C)(C)O[Si](C)(C)O[Si](C)C`, for which the result in [1], in [2], in [6], in test [7], in test [9] and in test [8] was inactive. In test [4], the call was inactive.

Regarding `CC1(C)[C@H]2CC[C@]1(C)C(=O)C2`, the compound was called inactive in [1], in [5], in test [6], in [7], in test [8] and in test [4].

On to `CC(=O)OC(C)C`, for which the compound was called inactive in test [1], in [5], in test [9], in test [8] and in test [4].

`CC(=O)c1ccc2c(c1)CCCC2`: the compound was classed as inactive in test [1], in test [2], in test [7], in test [8] and in test [4].

As for `CCOC(=O)CC(C(C)=O)C(C)=O`, the compound was classed as inactive in test [1], in test [5], in test [3], in test [8] and in test [4].

For `CC(C)c1ccc(C=O)cc1`, the compound was called inactive in test [1], in test [2], in [3], in test [6], in [7] and in test [9]. Moreover, the outcome in test [8] and in test [4] was inactive.

On to `CCc1nccnc1C`, for which the call in [1], in test [2], in test [3], in test [6], in [7] and in test [9] was inactive. In addition, the compound was called inactive in [8] and in test [4].

For the compound `CC1(C)S[C@@H]2[C@H](NC(=O)COc3ccccc3)C(=O)N2[C@H]1C(=O)O`, the call in test [1], in [5], in test [8] and in [4] was inactive.

As to `C=CC(=O)OCCOC1C2CCC1C1CC=CC12` (stereo not drawn), the compound was called inactive in test [1], in [2], in test [8] and in test [4].

Regarding `COCc1c(C(C)C)nc(C(C)C)c(/C=C/[C@@H](O)C[C@@H](O)CC(=O)O)c1-c1ccc(F)cc1`, the call in test [1], in test [6], in test [9], in test [8] and in [4] was inactive.

For the compound `O=c1[nH]c(=O)c2[nH]c(=O)[nH]c2[nH]1`, the result in [1], in test [6], in [9], in test [8] and in test [4] was inactive.

In the case of `O=C1CC2CC1C1CCCC21` (stereo not drawn), the call in test [1], in test [7] and in test [4] was inactive.

`CC(=O)Nc1ccc2c(c1)Cc1cc(NC(C)=O)ccc1-2`: the result in [1], in [3], in test [6], in test [9], in test [8] and in test [4] was inactive.

Turning to `CO[Si](CCC1CCC2OC2C1)(OC)OC` (stereo not drawn), the compound was called inactive in [1], in test [7], in test [8] and in test [4].

Take `CCCCCc1ccc(Cl)cc1`: the outcome in test [1], in test [8] and in test [4] was inactive.

For `OCCNCc1ccccc1`, the call in test [1], in test [7], in test [8] and in test [4] was inactive.

The values above are taken from PubChem BioAssay (EPA / NIEHS).
